Rows were chosen to be rich in hits. Some 4.2% of all compounds tested hit in one or more screens of this group.
RecA splice inh: Mtb RecA intein splicing inhibition. 290,000 tested, 0.75% active. inhibition, % (concentration not given with the values). cell-free RecA intein splicing, fluorescence. AID 2221; in the data active means inhibition above about 30%;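 further: 0% = vehicle wells and 100% = reference inhibitor control wells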
CCHF vOTU inh-1: blocks the CCHF virus ovarian tumor domain protease; AID 651958; inhibition, % at 11.5 µM; 370,000 tested, 0.55% active; CCHFV vOTU protease, Pep-AMC fluorescence; further: 0% = vehicle wells with enzyme and 100% = no enzyme wells
Mtb betalactam: beta-lactam sensitization of Mtb H37Rv; M. tuberculosis H37Rv growth with meropenem, percent inhibition; inhibition, % at 25 µM; 330,000 tested, 0.27% active; AID 434955; call rule not given here;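 further: growth measured after seven days incubation then overnight dye step; 0% = bacteria only wells and 100% = bacteria with antibiotic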
Mtb FBA inh: Mtb fructose-bisphosphate aldolase inhibition; P9WQA3; purified M. tuberculosis FBA, fluorescence read-out; inhibition, % at 1 µM; 360,000 tested, 2.3% active; in the data active means inhibition above about 27%;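 further: 0% = vehicle and 100% = reference inhibitor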
GDH-TPI inh: inhibits GDH-TPI coupling enzymes, artifact for Mtb FBA screen. GDH-TPI coupled enzyme counterscreen, NADH absorbance. 360,000 tested, 1.2% active. inhibition, % at 4.8 µM. AID 588335;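 further: 0% = DMSO wells and 100% = wells lacking the enzyme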
CCHF vOTU inh-2: CCHFV vOTU protease inhibition, confirmation; shares compounds with CCHF vOTU inh-1; Recombinant CCHFV vOTU, Pep-AMC fluorescence; inhibition, % at 11.5 µM; 1,900 tested, 17% active
Starred values were filed as active, the others as inactive; ? = inconclusive; . = no result given. Unless noted, no stated cut-off is given here; in the data, active means inhibition above about 30%; inactive means the rest.

SMILES	RecA splice inh	CCHF vOTU inh-1	Mtb betalactam	Mtb FBA inh	GDH-TPI inh	CCHF vOTU inh-2
Cc1ccc(S(=O)(=O)N2[C@@H](c3ccc(C(C)(C)C)cc3)C(C(=O)O)=CC[C@H]2c2ccc3c(c2)OCO3)cc1	.	29.5*	2.8	-2.6	-5.2	3.0
O=C(CCc1ccccc1-c1ccccc1CCNC(=O)c1c(F)cccc1F)NCc1ccccc1	.	17.6	.	.	.	.
CS(=O)(=O)Oc1ccc(Br)c2cccnc12	0.0	10.0	-2.0	2.5	8.8	.
CCCCOCC1CN(CCCC)S(=O)(=O)c2c(cccc2N(C)S(=O)(=O)c2ccc(C)cc2)O1 (stereo unspecified)	.	32.2*	.	.	.	-1.5
COCCN1C=C2C(=O)C(C)(OC(=O)C3CCCC3)C(=O)C(c3ccccc3)=C2C=C1CCCC(=O)OC (stereo unspecified)	18.7	33.6*	-1.4	-6.2	10.3	38.9*
O=C1c2ccccc2C(=O)c2[nH]cnc21	23.8	10.7	35.9	1.5	4.6	.
O=[N+]([O-])c1ccc(N/N=C/c2ccc(O)c(O)c2O)c(S(=O)(=O)N2CCOCC2)c1	.	34.3*	.	-9.8	13.1	4.3
CCOC(=O)N(CC)c1ccc(C(O)(C(=O)OCC)C(F)(F)F)cc1 (stereo unspecified)	-0.6	30.6*	-3.2	-3.5	0.4	-11.6
CCOC(=O)C1=C(COC(=O)c2ccc3ccccc3c2O)NC(=O)NC1C (stereo unspecified)	.	36.2*	2.6	10.8	13.7	-11.9
O=C(NCc1ccc(F)cc1)Nc1nnc([C@@H]2C[C@H](O)[C@@H](CO)O2)s1	.	33.6*	.	-1.2	-6.2	-14.0
COc1ccc(-n2nnnc2SCC(=O)c2cccc(OC)c2)cc1	-0.9	30.8*	8.3	2.6	3.3	-13.4
CCc1nnc(N/N=C/c2cccs2)n1N	-2.9	89.2*	72.0	-7.6	16.0	-2.9
C=C(C)CN(CC)C(=O)CN1C(=O)NC2(CCc3ccccc32)C1=O (stereo unspecified)	1.0	20.4	-5.3	0.8	4.4	.
O=C1Cc2ccccc2C(=O)N1OCc1ccc(Cl)cc1Cl	12.2	35.6*	-1.7	1.4	4.8	-3.2
COC(=O)[C@]12CCCCC=C1N(CCC1=CCCCC1)C(=O)[C@H](CC(=O)NCCC(C)C)C2	.	44.5*	.	.	.	-5.6
N#C/C(=C/c1ccc([N+](=O)[O-])cc1)C(N)=O	1.5	33.8*	1.2	0.9	2.5	-24.2
COC(=O)[C@@H](Cc1ccc(O)cc1)NC(=O)[C@H]1O[C@@H](n2cnc3c(=O)[nH]c(N)nc32)[C@H](O)[C@@H]1O	.	1.9	.	.	.	.
C#CCN1CC(N(C)CCCO)CS1(=O)=O (stereo unspecified)	.	-6.6	.	.	.	.
COc1ccc(Cn2ccc3ccc(-c4ccc5ccn(C(=O)c6ccccc6C)c5c4)cc32)cc1	.	-10.5	.	.	.	.
O=C(COc1ccc(NC(=O)c2ccccc2)cc1)c1ccccc1	-1.7	31.2*	-6.0	1.8	1.4	-13.0
CC(=O)c1ccc(N2CCN(C(=O)c3ccc(OCc4c(C)noc4C)cc3)CC2)cc1	1.8	33.9*	?	1.7	29.2	4.3
COc1cc(/C=C2\C(=O)N(c3ccccc3)N=C2C)ccc1Oc1ccc([N+](=O)[O-])cc1[N+](=O)[O-]	.	48.5*	6.3	1.1	21.7	-0.5
Cc1[nH]cnc1/C=N\NC(=O)c1cccc(S(=O)(=O)N(C)C)c1	.	-3.7	.	.	.	.
Cc1ccc(OCC(=O)Oc2cccc(C)c2)cc1	7.4	-14.1	-3.8	1.4	-3.0	.
CCCN(CC(=O)Nc1ccccc1C)C(=O)C1CCN(S(=O)(=O)c2ccc3c(c2)OCCO3)CC1	.	35.1*	.	2.2	4.8	-12.6
